Measurements published in PubChem BioAssay AID1159580 (chemical genetic matrix, 2015).
“And” between values parts separate entries of the source, which are not always exact repeats. Identical values can stand only once. In all, about 5,500 compounds went through this assay and about 2,000 (36%) were called active. About 18% were inconclusive and are not listed. Cut-off read from the data, not from the text of the source: active = normalized growth mostly below about 0.91 (no sharp cut-off); inconclusive = no clear call, values can overlap the other calls; inactive = mostly above about 0.92. Some of the results follow.

Assay: chemical genetic growth profiling, strain panel (AID 1159580);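 note: tested at 20 µM; growth read once vehicle control cultures reached saturation at 30 °C; 1 = growth at the plate median or of vehicle wells; lower values mean less growth of the strain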
Conditions: S. cerevisiae deletion strains, growth OD

Measured: normalized growth

COc1ccc2c(c1)O[C@H]1c3ccc(OC)cc3OC[C@@H]21
active: locus YDL192W, strain arf1, stronger effect = lower value 0.897 | locus YDR101C, strain arx1, stronger effect = lower value 0.911 | locus YDR318W, strain mcm21, stronger effect = lower value 0.87 | locus YDR502C, strain sam2, stronger effect = lower value 0.876 | locus YGL078C, strain dbp3, stronger effect = lower value 0.897 | locus YGL086W, strain mad1, stronger effect = lower value 0.882 | locus YGL248W, strain PDE1, stronger effect = lower value 0.863 | locus YGR135W, strain pre9, stronger effect = lower value 0.84 | locus YGR252W, strain gcn5, stronger effect = lower value 0.669 | locus YIR030C, strain dcg1, stronger effect = lower value 0.927
inactive: locus YAL021C, strain ccr4, stronger effect = lower value 1.03 | locus YAL026C, strain drs2, stronger effect = lower value 1.02 | locus YAL030W, strain snc1, stronger effect = lower value 1.02 | locus YBL061C, strain skt5, stronger effect = lower value 1.02 | locus YBR009C, strain hhf1, stronger effect = lower value 1 | locus YBR021W, strain FUR4, stronger effect = lower value 0.961 | locus YBR023C, strain chs3, stronger effect = lower value 1.02 | locus YBR171W, strain sec66, stronger effect = lower value 1.03 | locus YBR229C, strain ROT2, stronger effect = lower value 0.975 | locus YBR231C, strain swc5, stronger effect = lower value 1.01 | locus YBR279W, strain paf1, stronger effect = lower value 1.02 | locus YCL011C, strain gbp2, stronger effect = lower value 1.02 | locus YCL016C, strain dcc1, stronger effect = lower value 1.03 | locus YCL029C, strain bik1, stronger effect = lower value 0.99 | locus YCL069W, strain vba3, stronger effect = lower value 1.03 | locus YCR088W, strain abp1, stronger effect = lower value 1.02 | locus YDL005C, strain med2, stronger effect = lower value 1.02 | locus YDL035C, strain GPR1, stronger effect = lower value 0.945 | locus YDL040C, strain nat1, stronger effect = lower value 1.01 | locus YDL074C, strain BRE1, stronger effect = lower value 0.911 | locus YDL101C, strain DUN1, stronger effect = lower value 0.984 | locus YDL185W, strain tfp1, stronger effect = lower value 0.98 | locus YDR001C, strain nth1, stronger effect = lower value 1.01 | locus YDR069C, strain doa4, stronger effect = lower value 1.01 | locus YDR137W, strain rgp1, stronger effect = lower value 1.06 | locus YDR150W, strain NUM1, stronger effect = lower value 0.986 | locus YDR159W, strain sac3, stronger effect = lower value 1.05 | locus YDR162C, strain NBP2, stronger effect = lower value 0.937 | locus YDR195W, strain ref2 0.976 | locus YDR297W, strain sur2, stronger effect = lower value 1.03 | locus YDR334W, strain swr1, stronger effect = lower value 1.02 | locus YDR335W, strain msn5, stronger effect = lower value 1.03 | locus YDR388W, stronger effect = lower value 0.956 | locus YDR392W, strain spt3, stronger effect = lower value 1.03 | locus YEL003W, strain gim4, stronger effect = lower value 1.02 | locus YEL037C, strain rad23, stronger effect = lower value 1.02 | locus YEL061C, strain CIN8 (second series), stronger effect = lower value 1.02 | locus YEL061C, strain CIN8, stronger effect = lower value 0.985 | locus YER015W, strain faa2, stronger effect = lower value 1.03 | locus YER016W, strain bim1, stronger effect = lower value 1.02 | locus YER110C, stronger effect = lower value 0.924 | locus YER111C, strain swi4, stronger effect = lower value 1.02 | locus YER155C, strain BEM2 (second series), stronger effect = lower value 1.04 | locus YER167W, strain BCK2, stronger effect = lower value 0.989 | locus YFR010W, strain ubp6, stronger effect = lower value 1.01 | locus YGL167C, strain pmr1, stronger effect = lower value 1.02 | locus YGL173C, strain kem1, stronger effect = lower value 1.02 | locus YGL227W, strain vid30, stronger effect = lower value 1.02 | locus YGL240W, strain doc1, stronger effect = lower value 1.03 | locus YGL253W, strain hxk2, stronger effect = lower value 1.02 | locus YGR078C, strain PAC10, stronger effect = lower value 0.928 | locus YHR013C, strain ard1, stronger effect = lower value 1.05 | locus YHR027C, strain rpn1, stronger effect = lower value 1.02 | locus YHR030C, strain SLT2, stronger effect = lower value 0.977 | locus YHR079C, strain IRE1 (second series), stronger effect = lower value 0.95 | locus YHR079C, strain IRE1, stronger effect = lower value 0.964 | locus YHR094C, strain hxt1, stronger effect = lower value 0.968 | locus YHR129C, strain ARP1, stronger effect = lower value 1 | locus YHR142W, strain chs7, stronger effect = lower value 1.02 | locus YHR200W, strain rpn10, stronger effect = lower value 0.944 | locus YIL066C, strain RNR3, stronger effect = lower value 0.977 | locus YIL073C, strain SPO22, stronger effect = lower value 0.961 | locus YIL125W, strain kgd1, stronger effect = lower value 0.973 | locus YJL092W, strain hpr5, stronger effect = lower value 1.02 | locus YJL095W, strain BCK1 (second series), stronger effect = lower value 1.01 | locus YJL115W, strain asf1, stronger effect = lower value 1.03 | locus YJL129C, strain trk1, stronger effect = lower value 1.05 | locus YJL134W, strain LCB3, stronger effect = lower value 0.992 | locus YJL154C, strain vps35, stronger effect = lower value 1.02 | locus YJL164C, strain tpk1, stronger effect = lower value 1.02 | locus YJL166W, strain qcr8, stronger effect = lower value 1.02 | locus YJL168C, strain set2, stronger effect = lower value 0.955 | locus YJL187C, strain SWE1 (second series), stronger effect = lower value 0.96 | locus YJL187C, strain SWE1, stronger effect = lower value 1.02 | locus YJR066W, strain TOR1, stronger effect = lower value 0.927
0.684 (active) and 0.982 (inactive): locus YJL095W, strain BCK1, stronger effect = lower value
